According to the supplement of paper PMC6555819:

Tests used:
Test in all cases: PBM binding z-score (relative to random genomic background probes); higher = stronger binding; sequences stand for … in GC…GCGATTGACAGCGTAGAATGAAGG
[1] = test system: RARb homodimer (NR concentration 270 nM)
Method in brief: (§1)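 Random background probes are the reference for binding z-scores. These scores derive from regression-normalized fluorescence on custom Agilent 4×180K protein-binding microarrays incubated 1 h with ligand-free nuclear receptor dimers. Binding was detected with antibodies against each partner (one per run).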

[2] = test system: RARg:RXRa (NR concentration 270 nM, RXRa partner concentration 90 nM)
Method in brief: as §1

[3] = test system: RARg homodimer (NR concentration 270 nM)
Method in brief: as §1

[4] = test system: RXRa DBDmut IVT, anti-RXR (DBD mutation: RXRa K156A/R161A, NR concentration 90 nM)
Method in brief: as §1

[5] = test system: RXRa homodimer (NR concentration 180 nM)
Method in brief: as §1

[6] = test system: THRa:RXRa (NR concentration 90 nM, RXRa partner concentration 90 nM)
Method in brief: as §1

[7] = test system: THRa homodimer (NR concentration 90 nM)
Method in brief: as §1

[8] = test system: VDR homodimer (NR concentration 270 nM)
Method in brief: as §1

Sequence	PBM binding z-score [1]	PBM binding z-score [2]	PBM binding z-score [3]	PBM binding z-score [4]	PBM binding z-score [5]	PBM binding z-score [6]	PBM binding z-score [7]	PBM binding z-score [8]
CCTAGCAGGCCGATCTGGGTCACTCAAGGCTTGA	1.59	0.546	0.594	-0.129	0.768	2.97	0.256	-0.162
TTACCAAGCTGAAAGGTCGTTGATGCACGCCTTG	1.45	1.06	0.528	-0.0422	2.04	0.936	-0.608	0.539
ACAGAGAGGTGAGTGAAGGTAACTCAGCTGGACG	0.91	0.89	1.24	-0.227	0.647	2.59	0.294	-0.548
CCGAGTAGGTTATGGGGCATTCAGGCAACGGTGA	1.08	0.469	0.552	0.0295	0.728	0.503	0.317	-0.196
TCTTGTAGATCAACAGGAGTTTAAGAAAGATCGA	-0.522	0.249	-0.0816	0.335	0.176	-0.275	-1.05	0.485
TTACCAAGGTGAAGGTCGTTAATCCCTCTGTAGA	1.62	1.07	0.814	-0.0664	1.54	2.22	0.878	0.939
GCAGACAGGTGAAACGCAGGTAACTAAGGGTGGC	0.042	0.719	0.208	-0.64	0.593	1.15	-0.719	-0.867
CGAACTAGGTCCAGGACAGTGAATCTCCGCACGC	-0.206	-0.326	-0.183	0.703	-0.387	0.749	0.778	0.133
TCATATAGGTAAAAAGTGAAAGTCGGTGTGGTAA	0.0434	0.226	-0.0939	2.01	0.563	-0.0757	-0.132	0.435
CCTAGTTGGTCAAGGTTACACACGCTATAGGTAC	2.15	1.49	1.86	1.24	1.48	2.16	1.78	1.42
AATACAGGGTCTCTAGGCCAGAGTAGGTACGAAT	0.256	0.0798	0.292	-0.254	-0.15	0.0248	-0.0749	0.143
TGTCAAAGTTCAAAGGTAACGTCAGTATCCACAC	4.03	6.26	5.87	4.29	6.96	3.51	-0.193	4.08
CCTTACGGGTCAAAGTTATAGCACGGGTGGTACG	2.72	4.74	3.89	1.42	5.29	2.3	-0.124	1.46
TAGCCTAGGTGATGCGGGCCAGTATAGTGTCGGC	-0.307	-0.331	-0.372	-1.62	-0.304	-0.285	-0.885	-1.22
CCTATTAGTTGACCATAAGGGCAAGCGAAGCTCG	1.9	0.986	1.05	0.414	0.645	1.75	1.08	0.847
TCATATAGGTAACTGCTAGGTGAAAGTCCGATCT	0.607	0.501	0.315	1.53	0.853	1.43	0.668	0.0262
GCATATAGGTAATACAAGGTGGAAGTCCGATTGT	-0.533	0.279	0.315	0.235	0.566	2.03	-0.457	-0.109
CCTTACGGGTCACTCCAAGTTATAGCATCGGAGT	2.81	4.31	4.69	1.81	4.11	2.51	0.165	1.05
TCTTGTAGATCAATAGAGGTTATGAAAGTGCGCT	1	1.01	0.611	1.05	1.55	2.33	-0.187	0.0483

Sequence	PBM binding z-score [1]	PBM binding z-score [2]	PBM binding z-score [3]	PBM binding z-score [4]	PBM binding z-score [5]	PBM binding z-score [6]	PBM binding z-score [7]	PBM binding z-score [8]
TCTCGAAGGACACGAAGGTCAGAGCTTTCCAGAG	3.75	2.99	3.73	0.817	1.94	2.03	0.331	0.435
CCGAGTAAGTTATGGGGCATTCAGGCAACGGTGA	0.181	-0.241	-0.0978	0.0937	-0.299	0.0579	-0.117	-0.0157
TCTATTAATTGAAGGGCAACCGACGAGTCCGTTT	1.05	0.656	0.454	1.24	0.717	0.258	0.559	2.19
GCTAGCAGGCCATTTGGGTCACACAATGACGGGC	1.93	1.23	1.48	-0.0753	1.2	2.03	0.818	0.18
CCTCTTAGTTGACCATAAGGGCAACCGAAGCTCG	2.25	1.17	1.15	0.285	0.712	2.07	1.59	0.985
ACATACGGGTCAACGAGGTTATAGCACGCGTATA	3.66	5.55	5.24	2.49	5.71	3.82	0.951	3.69
GCTATTAGTTGAAAGAGCAACCGAATGATTCTCG	-0.533	-0.181	0.242	0.464	0.226	-0.376	-0.896	-0.22
GAAACAGGGTCAAGGCCAGAGTACGCGTATTGAT	4.02	5.52	5.06	2.9	6.17	3.85	1.44	2.56
TGAATGAGGTAATAAGATCAGGGAACGTTGCAAA	-0.532	0.204	0.306	-1.15	0.365	0.991	-0.205	-0.404
CCTACTGGGCCACGAAAGGTCATTGTTTCAGTGA	4.64	4.55	4.31	0.971	5.09	3.94	0.739	2.75
GTACCAAGGTGAGTAGGTCGTTGATGAGTAGGCG	1.15	0.89	0.657	-0.673	0.551	0.995	0.258	0.112
CCCACTGGGGCAGAAAGGTTACCATACCATCCGG	2.2	1.52	1.63	-1.65	1.6	1.01	-0.221	-0.41
TCTGCTAGGTCAACGATGGTCAGCTCATCTGCTA	3.24	3.91	4.62	1.05	2.41	3.15	0.671	-0.436
TAGCCTAGGTCATGTGGGCCAGTATAGTGTCGGC	3.33	3.77	4.65	0.816	3.13	2.97	1.48	0.672
AGTCAAAGTTCAGGACCAGGTAACGTAAAGCACG	3	4.41	4.51	2.84	2.91	3.14	0.673	1.72
ATATGTAGGTTATCCGGTCATTCAGTTTGCGCAT	2.35	2.11	1.83	0.932	1.4	1.67	1.08	1.53
AGAACGATGGCAATGAGTTGATAGCACGGGTGGC	-1.04	-0.249	0.108	-0.297	0.0313	-0.986	-0.999	-0.0604
TGTGAAAGTTCAAAGGTAACGTAAGTATCCACAC	3.75	5.88	5.56	4.17	7	3.13	0.137	3.9
ATGTCTAGGTAACCAAGTTCAGTGAATGCCGAAC	1.34	0.808	0.759	0.268	0.737	1.42	0.382	2.08

Sequence	PBM binding z-score [1]	PBM binding z-score [2]	PBM binding z-score [3]	PBM binding z-score [4]	PBM binding z-score [5]	PBM binding z-score [6]	PBM binding z-score [7]	PBM binding z-score [8]
TCATATAGGTAATACAGGTCAAAGTCGGCATCTA	3.29	2.91	2.37	2.04	3.63	2.71	1.24	2.13
TCTAGCAGGCCAGAGTGTCACTCAAGAGGTACGG	0.119	0.145	0.167	-0.194	0.302	-0.304	-1.19	-0.738
TCGAGTAGGGTAGTCGGGGCATTCAGCCAACATA	0.403	-0.271	-0.538	0.261	-0.197	0.368	0.185	0.229
TCTTGTAGATCAAGCAGGTTAAGTAAGCCTGAGT	0.0988	-0.201	-0.463	0.439	0.0943	0.33	-0.503	-0.0277
CCTGCTAGGTCAATGGTCAGCTTAAGCAGCTCGC	3.14	3.62	4.2	2	2.25	2.31	0.712	0.066
CCTACTGGGCCAGCAGGTCATTGATATCAACGTT	2.26	2.03	1.62	-0.531	1.6	1.86	0.347	0.812
TAGCCTAGGTCTGATCGGGCCAGTATACGCTATA	-0.807	-0.244	-0.187	-1.28	-0.358	0.71	-0.845	-0.912
AGAACGAGGGCACACTGAGTTGATAGCAGAGTAG	1.02	1.64	1.91	2.1	1.24	1.72	0.167	1.78
CGTCCAAGGTCATAGGAGGTCTGTGAAGACAGAT	3.75	5.85	5.79	3.7	6.11	4.63	2.24	2.81
CGTCCAAGGTCATGGTCAGTGAAAGAGACTCGAA	4.01	6.19	6.11	3.84	5.98	3.92	2.89	2.52
TCTGCTAAGTCAACGATGGTCAGCTAATCTGCTA	-0.66	-0.413	-0.169	-0.0661	-0.206	-0.52	-1.37	-1.4
GCTAACGGGTCAAAGGTTATAGCATGAATAGAAT	3.09	6.57	4.55	1.87	8.85	3.65	-0.286	1.33
GCTCGGAGGACAAGGTCAGACCTTTGTCCGTAGA	3.1	3.68	3.51	0.424	3.12	2.94	1.47	0.924
ACTTACGGGTCAACGAGGTTATATCACGCGTATA	3.73	5.37	4.95	2.74	6.14	4.04	1.45	3.3
CCTCGGAGGACACAAGGTCAGAGCTGTCCGCTTT	3.68	3.85	3.74	0.757	2.07	3.65	1.57	0.992
ATCTCTAGGGAACAAGTTCAGTGAAAGAGAGGAC	1.49	0.977	1.13	0.71	0.649	0.823	0.263	2.43
CCTACTGGGCCTTTCAGAGGTCATTGATCATATG	3.64	3.43	2.71	0.749	3.84	3.04	1.36	2.8
GGAACGAGGGCAAGTTGATAACAGAGTTTGATGG	1.22	1.6	2.06	2.29	0.775	1.13	0.176	1.74
CCTAGCAGGCCAATATGGGTCACTCAAGGCTTGA	2.09	1.38	1.31	-0.181	1.36	2.5	-0.509	-0.211
